Assay outcomes from PubChem.
This is a sample that favours compounds with a hit; in the whole collection about 2.1% have one here.
Shn3 inh set2: reduction of Shn3 3'UTR firefly luciferase signal, primary screen, Schnurri-3 inhibitor project, cell-based, Clone20 osteoblasts, set 2; hit rate 0.52% among 360,000; Clone20 osteoblast Shn3 3'UTR firefly luciferase, 24 h; AID 588674, 2011; inhibition, % at 12.5 µM;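 active means mean inhibition of at least 75% with every replicate also reaching 75%; inconclusive means mean inhibition at least 75% but some replicate below; inactive means mean inhibition below 75%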
TRPM1 prom inh: inhibitors of MITF-dependent TRPM1 promoter reporter, primary screen, cell-based, SK-MEL-5, single point, luciferase; SK-MEL-5 TRPM1 promoter luciferase, 24 h; inhibition, % at 12.5 µM; hit rate 0.83% among 330,000;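 active means mean inhibition across replicates of 60% or more, whatever share of single replicates reaches that level; inconclusive means some that reach 60%, reason not given; inactive means mean inhibition across replicates below 60%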
aSyn UTR inh: MLPCN primary screen, SNCA 5' untranslated region; alpha-synuclein 5'UTR reporter, inhibitor activity; hit rate 0.82% among 300,000; inhibition, % (tested at 7.5 µM); AID 1813, 2009; in the data active means inhibition above about 60%; inconclusive means no clear call, values can overlap the other calls;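 further: H4 neuroglioblastoma cells stably carrying SNCA 5'UTR luciferase fusion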
PAX8 inh HTS: inhibitors of PAX8-driven TPO luciferase reporter, primary screen, RMG-I cells, single concentration. AID 652154, 2013. inhibition, % at 12.6 µM. hit rate 1.2% among 360,000. SteadyGlo, 24 h;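 active means mean replicate inhibition at least 60% with every replicate also reaching 60%; inconclusive means only one of the two criteria is met; inactive means mean below 60% and not all replicates reaching 60%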;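 further: luciferase light reporting Pax8 driven TPO promoter activity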
EBV LMP1 NFkB: EBV LMP1-driven NF-kappaB luciferase reporter inhibitors, primary screen, cell-based, luminescence, single point; LMP1-induced NF-kappaB luciferase reporter cells; inhibition, % at 12.5 µM; hit rate 0.69% among 350,000; in the data active means inhibition above about 41%; inconclusive means no clear call, values can overlap the other calls
Large screens that a line does not name were inactive; ! = not active in a repeat.

COc1cc2nc(NC(=O)c3ccco3)sc(=O)c2cc1OC	EBV LMP1 NFkB 42
COc1ccccc1NC(=O)N1C[C@H]2[C@@H](c3ccccc31)[C@H](CO)N2CC1CCOCC1	none (no result: Shn3 inh set2, TRPM1 prom inh, aSyn UTR inh, EBV LMP1 NFkB)
C=CCC[C@@H](Cc1ccc(F)cc1)C(=O)OC[C@@H](Cc1c[nH]c2ccccc12)NC(=O)[C@H](CC=C)CC(=O)N(CCO)Cc1ccccc1	PAX8 inh HTS 101.4 (no result: aSyn UTR inh)
COC(=O)Nc1ccc(Oc2ccccc2)cc1	none (no result: PAX8 inh HTS)
CC(C)NC(=O)N(C)C[C@@H]1OCCCC[C@H](C)Oc2ccc(NC(=O)C3CCCCC3)cc2C(=O)N([C@H](C)CO)C[C@H]1C	none (no result: Shn3 inh set2, TRPM1 prom inh, aSyn UTR inh, EBV LMP1 NFkB)
Oc1c(C(c2ccccc2)N2CCOCC2)ccc2ccccc12 (configuration not stated)	PAX8 inh HTS 86.7 (no result: aSyn UTR inh)
O=C(N=Nc1c(O)[nH]c2ccc(Br)cc12)c1cc(-c2cccs2)nc2ccccc12	aSyn UTR inh 81.4
O=C(CC(Nc1ccccc1)C(=O)O)c1ccccc1 (configuration not stated)	none (no result: PAX8 inh HTS)
C[C@@H]1CN([C@@H](C)CO)C(=O)c2cc(NC(=O)Nc3ccc(C(F)(F)F)cc3)ccc2O[C@@H](C)CCCCO[C@@H]1CN(C)Cc1ccc(C(F)(F)F)cc1	none (no result: Shn3 inh set2, TRPM1 prom inh, aSyn UTR inh, EBV LMP1 NFkB)
COc1ccc(S(=O)(=O)Nc2ccc3c(c2)C(=O)N([C@@H](C)CO)C[C@H](C)[C@@H](CN(C)C(=O)Nc2ccc(C(F)(F)F)cc2)OCCCC[C@H](C)O3)cc1	PAX8 inh HTS 65 (no result: Shn3 inh set2, TRPM1 prom inh, aSyn UTR inh, EBV LMP1 NFkB)
COc1ccc(-n2cnnc2SCC(=O)Nc2cc(C(C)(C)C)nn2-c2ccccc2)cc1	none (no result: PAX8 inh HTS)
O=C(C1CCOCC1)N1CC(=O)N2[C@H](CO)[C@@H](c3ccc(C4=CCCC4)cc3)[C@H]2C1	none (no result: Shn3 inh set2, TRPM1 prom inh, aSyn UTR inh, EBV LMP1 NFkB)
O=C(C[C@@H]1C[C@@H]2c3cc(NC(=O)Cc4ccncc4)ccc3O[C@@H]2[C@H](CO)O1)NCc1ccc(-c2ccccc2)cc1	PAX8 inh HTS 102.1 (no result: Shn3 inh set2, TRPM1 prom inh, aSyn UTR inh, EBV LMP1 NFkB)
CC1(C)CN(c2cccc(-c3ccnc4ncnn34)c2)C1=O	none
COc1ccc(Cc2nnc(NC(=O)c3c(-c4ccccc4)noc3C)s2)cc1OC	none
COc1nc(Nc2nc3ccccc3c(=O)[nH]2)nc2ccc(C)cc12	aSyn UTR inh 90, PAX8 inh HTS 76, EBV LMP1 NFkB 50
CS(=O)(=O)Nc1ccc(C2=NN(C(=O)c3ccco3)C(c3cccc(F)c3)C2)cc1 (configuration not stated)	none
O=C(Nc1cccc2ccccc12)c1nn(C23CC4CC(CC(C4)C2)C3)cc1[N+](=O)[O-]	none (no result: PAX8 inh HTS)
O=C(c1n[nH]c(=O)c2ccccc12)N1CCN(S(=O)(=O)c2ccccc2Cl)CC1	none (no result: aSyn UTR inh)
CCOC(=O)C1CCN(Cc2cn(C)nc2-c2ccc(Oc3ccccc3)cc2)CC1	none
Cc1ccccc1-c1ccc(C2[C@@H]3CN(C(=O)c4ccc(F)cc4)C[C@H]2N3)cc1 (some centres not stated)	PAX8 inh HTS 65.0! (no result: Shn3 inh set2, TRPM1 prom inh, aSyn UTR inh, EBV LMP1 NFkB)
Nc1nc(CCl)nc(Nc2cccc3ccccc23)n1	PAX8 inh HTS 122.9 (no result: TRPM1 prom inh, EBV LMP1 NFkB)
COCC(=O)N(C)C[C@@H]1Oc2cc(C#CCC3CCCC3)ccc2S(=O)(=O)N([C@@H](C)CO)C[C@@H]1C	PAX8 inh HTS 74 (no result: Shn3 inh set2, TRPM1 prom inh, aSyn UTR inh, EBV LMP1 NFkB)
Cc1ccc(NC(=O)C2CCN(S(=O)(=O)c3ccc4c(c3)NC(=O)C(C)S4)CC2)cc1C (configuration not stated)	Shn3 inh set2 88
COc1ccc(S(=O)(=O)NNC(=O)C2Cc3c(ccc4ccccc34)O2)cc1 (configuration not stated)	EBV LMP1 NFkB 44.5
Cc1ccc(S(=O)(=O)N2CCC(C(=O)Nc3ccc(S(=O)(=O)N4CCCC4)cc3)CC2)cc1C	PAX8 inh HTS 67
CCN(CC)CCn1nc2c3c(cccc3c1=O)-c1ccccc1-2	TRPM1 prom inh 70, PAX8 inh HTS inconclusive
COc1ccc(S(=O)(=O)Nc2ccc3c(c2)CC(=O)N([C@H](C)CO)C[C@H](C)[C@H](CN(C)Cc2ccc(-c4ccccc4)cc2)O3)cc1	none (no result: Shn3 inh set2, TRPM1 prom inh, aSyn UTR inh, EBV LMP1 NFkB)
COc1cc(C2c3cc4c(cc3OC(NNC(N)=O)C2C)OCO4)cc(OC)c1OC (configuration not stated)	PAX8 inh HTS 75 (no result: aSyn UTR inh)
CNC(=O)C1=NCCCc2cc(OC)c(OC)cc21	EBV LMP1 NFkB 64.2 (no result: PAX8 inh HTS)
COc1cccc(C(C[N+](=O)[O-])c2c(C)[nH]n(-c3ccccc3)c2=O)c1 (configuration not stated)	none
CCOC(=O)c1c(C)nc2ccccc2c1-c1ccccc1	none
CC(=O)c1cc2c(cc1NS(=O)(=O)c1ccc(F)cc1)OCO2	none
C=CCC[C@H](Cc1ccc(F)cc1)C(=O)OC[C@@H](Cc1c[nH]c2ccccc12)NC(=O)[C@H](CC=C)CC(=O)N(CCO)Cc1ccccc1	Shn3 inh set2 inconclusive, PAX8 inh HTS 76.7 (no result: aSyn UTR inh)
Cc1ccc2c(c1C)NC(=O)C2(O)CC(=O)c1ccc2c(c1)OCO2 (configuration not stated)	none (no result: PAX8 inh HTS)
Cc1ccc(S(=O)(=O)Nc2cccc3c2O[C@@H](CN(C)Cc2ccc(Oc4ccccc4)cc2)[C@@H](C)CN([C@H](C)CO)C3=O)cc1	PAX8 inh HTS 90 (no result: Shn3 inh set2, TRPM1 prom inh, aSyn UTR inh, EBV LMP1 NFkB)
COc1cccc(-c2nc(CS(=O)(=O)CC(=O)NCCCN3CC(C)CC(C)C3)c(C)o2)c1 (configuration not stated)	PAX8 inh HTS 118
COc1ccc(C(NC(=O)c2c(F)c(F)c(F)c(F)c2F)c2ccccc2)cc1 (configuration not stated)	none
CCOC(=O)/C(=C/c1ccc(N2CCC(c3ccccc3)=N2)cc1)C(C)=O	EBV LMP1 NFkB 94 (no result: PAX8 inh HTS)
COc1ccc2nc(Nc3nc(CSc4nc5ccccc5[nH]4)cc(=O)[nH]3)nc(C)c2c1	aSyn UTR inh 103
Cc1cc(-n2c(C)cc(C(=O)CSc3nncn3C)c2C)no1	Shn3 inh set2 90.4 (no result: aSyn UTR inh)
C[C@@H]1CN([C@@H](C)CO)C(=O)Cc2cc(NC(=O)Cc3ccccc3)ccc2O[C@H]1CN(C)Cc1ccc(-c2ccccc2)cc1	PAX8 inh HTS 78.8 (no result: Shn3 inh set2, TRPM1 prom inh, aSyn UTR inh, EBV LMP1 NFkB)
CN(C)CCCNC(=O)C[C@@H]1C=C[C@@H](NS(=O)(=O)c2ccc(F)cc2)[C@@H](CO)O1	none (no result: Shn3 inh set2, TRPM1 prom inh, aSyn UTR inh, EBV LMP1 NFkB)
CCN1CCCC1CNC(=O)c1cc2c(OC)c(OC)c(OC)cc2[nH]1 (configuration not stated)	none
Cn1cnc([N+](=O)[O-])c1Sc1nc(N)nc2c1ncn2C1CC(O)C(CO)O1 (configuration not stated)	PAX8 inh HTS 74.1 (no result: aSyn UTR inh)
CN1/C(=C\C(=O)C[n+]2ccc(C(=O)c3ccccc3)cc2)C(C)(C)c2ccccc21	PAX8 inh HTS inconclusive
C[C@@H]1CN([C@H](C)CO)C(=O)c2cc(NC(=O)C3CC3)ccc2O[C@@H]1CN(C)CC1CCCCC1	none (no result: Shn3 inh set2, TRPM1 prom inh, aSyn UTR inh, EBV LMP1 NFkB)
O=C(C[C@@H]1C/C=C\C[C@@H](Cc2ccc(F)cc2)C(=O)OC[C@@H](Cc2c[nH]c3ccccc23)NC1=O)NCCO	none (no result: aSyn UTR inh)
O=C1[C@H](Cc2ccccc2)NCCCC[C@@H](c2ccc(Cl)cc2)N1Cc1ccccc1	none (no result: aSyn UTR inh)
CC1CCCCN1S(=O)(=O)c1ccc(C(=O)N(CCCN(C)C)c2nc3ccc(Br)cc3s2)cc1 (configuration not stated)	TRPM1 prom inh 94.5, aSyn UTR inh 67.0
Nc1nonc1-n1nnc(C(=O)N/N=C/c2ccc(Br)cc2)c1CN1CCOCC1	none
Cc1cccc2c1c1ccc3c(c1n2C)C(=O)C=CC3=O	TRPM1 prom inh 93.8 (no result: aSyn UTR inh)
Cc1cnc(C=NNC(N)=S)c2cccc(N)c12	TRPM1 prom inh 66 (no result: aSyn UTR inh)
CCOC(=O)/C=C/S(=O)(=O)c1ccc(NC(C)=O)cc1	Shn3 inh set2 96.5, TRPM1 prom inh 92.2 (no result: PAX8 inh HTS)
